Laboratory results: PubChem BioAssay
Where “and” joins values, the source holds several entries; their conditions need not be identical. Equal values may be shown once. Calls of active or inactive are those of the source.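 Rule for the calls, unless noted: active = z-score of at least 1.8 in each of two replicates, scored against plate mean and spread of sample wells; inactive = the rest.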

target: Mitogen-activated protein kinase 7 (Homo sapiens) (UniProt Q13164); experiment: Gal4-ERK5 driven luciferase induction – cell-based, HTS, primary screen (AID 1508626;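 active = luciferase signal above three times the same-plate solvent-only control wells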;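 note: luciferase driven by Gal4-ERK5 fusion binding five Gal4 sites before minimal TATA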); settings: HeLa Gal4-ERK5 transactivation, 18 h, at 5 µM, active compounds read high
Sequence (Q13164 whole entry, looked up, the tested form may be a part): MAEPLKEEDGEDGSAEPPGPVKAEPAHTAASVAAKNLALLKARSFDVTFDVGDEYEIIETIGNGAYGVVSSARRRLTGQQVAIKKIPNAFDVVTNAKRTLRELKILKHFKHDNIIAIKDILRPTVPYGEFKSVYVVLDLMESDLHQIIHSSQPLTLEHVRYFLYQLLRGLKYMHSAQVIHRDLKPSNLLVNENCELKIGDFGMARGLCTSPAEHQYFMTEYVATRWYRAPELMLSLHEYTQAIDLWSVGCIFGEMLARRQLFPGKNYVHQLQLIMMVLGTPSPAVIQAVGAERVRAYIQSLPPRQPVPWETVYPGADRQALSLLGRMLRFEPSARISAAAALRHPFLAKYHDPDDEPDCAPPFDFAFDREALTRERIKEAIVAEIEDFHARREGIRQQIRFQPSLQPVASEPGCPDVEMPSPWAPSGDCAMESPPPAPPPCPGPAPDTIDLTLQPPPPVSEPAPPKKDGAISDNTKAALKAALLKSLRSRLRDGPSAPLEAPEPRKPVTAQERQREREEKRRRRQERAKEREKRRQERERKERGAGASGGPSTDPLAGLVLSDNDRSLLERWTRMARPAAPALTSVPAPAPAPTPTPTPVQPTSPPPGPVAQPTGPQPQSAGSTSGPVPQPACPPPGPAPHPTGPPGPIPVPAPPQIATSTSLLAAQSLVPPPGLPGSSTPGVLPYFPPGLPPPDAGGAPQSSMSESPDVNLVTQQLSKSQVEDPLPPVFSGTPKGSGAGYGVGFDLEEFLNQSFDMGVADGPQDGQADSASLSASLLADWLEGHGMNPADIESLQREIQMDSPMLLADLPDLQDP

| Structure (SMILES) | luciferase signal |
| --- | --- |
| CC1(C)[C@@H](O)CC[C@]2(C)[C@H]3C(=O)C=C4[C@@H]5C[C@@](C)(C(=O)O)CC[C@]5(C)CC[C@@]4(C)[C@]3(C)CC[C@@H]12 | 56 AU (inactive) |
| COc1ccc(CCC(=O)c2c(O)cc(O[C@@H]3O[C@H](CO)[C@@H](O)[C@H](O)[C@H]3O[C@@H]3O[C@@H](C)[C@H](O)[C@@H](O)[C@H]3O)cc2O)cc1O | 36 AU (inactive) |
| O=C(O)c1cc(=O)c2ccccc2[nH]1 | 40 AU (inactive) |
| C[C@@]12C[C@@]3(O)O[C@@H](O1)[C@]1(COC(=O)c4ccccc4)[C@H]3C[C@@]12O[C@@H]1O[C@H](CO)[C@@H](O)[C@H](O)[C@H]1O | 60 AU (inactive) |
| CC(C)C[C@H]1C(=O)N2CCC[C@H]2[C@]2(O)O[C@](NC(=O)[C@@H]3C=C4c5cccc6[nH]c(Br)c(c56)C[C@H]4N(C)C3)(C(C)C)C(=O)N12 | 200 AU (inactive) |
| C[C@H]1C[C@H]2[C@@H]3CCC4=CC(=O)C=C[C@]4(C)[C@@]3(F)[C@@H](O)C[C@]2(C)[C@@]1(O)C(=O)CO | 80 AU (inactive) |

system: not listed separately; experiment: galactose survival enhancers in mitochondrial complex I cybrids – cell-based, galactose medium, ATP luminescence, primary screen (AID 1645843); settings: complex I mutant cybrid cells, 72 h, active compounds read high;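 note: positive z means more ATP and so rescue of galactose-driven cybrid death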

| Structure (SMILES) | z-score |
| --- | --- |
| COc1cccc(OC)c1OCCNCC1COc2ccccc2O1 (stereo not given) | -0.59 (inactive) and -0.815 (inactive) |
| CCC[C@@H]1C[C@@H](C(=O)N[C@@H]([C@H]2O[C@H](SC)[C@H](O)[C@@H](O)[C@H]2O)[C@@H](C)O)N(C)C1 | -0.14 (inactive) |
| O=C(O)C1=CCNCC1 | 0.645 (inactive) and -0.22 (inactive) |
| COc1cc2c(c(OC)c1OC)-c1ccc(OC)c(=O)cc1C(NC(C)=O)CC2 (stereo not given) | -0.44 (inactive) |
| O=C(O)c1c2ccccc2cc2ccccc12 | 0.475 (inactive) |
| CCCn1c(=O)c2[nH]c(C3CCCC3)nc2n(CCC)c1=O | 1.02 (inactive) and 0.16 (inactive) |
| CN[C@H](CC(C)C)C(=O)N[C@H]1C(=O)N[C@@H](CC(N)=O)C(=O)N[C@H]2C(=O)N[C@H]3C(=O)N[C@H](C(=O)N[C@H](C(=O)O)c4cc(O)cc(O)c4-c4cc3ccc4O)[C@H](O)c3ccc(c(Cl)c3)Oc3cc2cc(c3O[C@@H]2O[C@H](CO)[C@@H](O)[C@H](O)[C@H]2O[C@H]2C[C@](C)(N)[C@H](O)[C@H](C)O2)Oc2ccc(cc2Cl)[C@H]1O | 0.26 (inactive) |
| C=C1C(=O)O[C@H]2[C@H]1CC/C(C)=C/CC[C@@]1(C)O[C@@H]21 | 1.27 (inactive) |
| O=C(O)C1=CCCNC1 | 0.54 (inactive) and -0.25 (inactive) |
| O=C(O)Cc1nn(Cc2ccc(Br)cc2F)c(=O)c2ccccc12 | 0.945 (inactive) |
| COc1cc(NS(C)(=O)=O)ccc1Nc1c2ccccc2nc2ccccc12 | -1.31 (inactive) |
| CCC[C@@H]1C[C@@H](C(=O)N[C@@H]([C@H]2O[C@H](SC)[C@H](O)[C@@H](O)[C@H]2O)[C@H](C)Cl)N(C)C1 | -0.225 (inactive) and 0.615 (inactive) |
| O=C(/C=C/c1ccc(O)c(O)c1)O[C@H](Cc1ccc(O)c(O)c1)C(=O)O | 0.02 (inactive) |
| O=C(O)c1cc(=O)c2ccc(Cl)cc2[nH]1 | -0.2 (inactive) |
| CC[C@@]1(O)C[C@H](O[C@H]2C[C@H](N(C)C)[C@H](O[C@H]3C[C@H](O)[C@H](O[C@H]4CCC(=O)[C@H](C)O4)[C@H](C)O3)[C@H](C)O2)c2c(cc3c(c2O)C(=O)c2c(O)cccc2C3=O)[C@H]1C(=O)OC | -1.88 (inactive) |
| CC(=O)[C@H]1CC[C@H]2[C@@H]3CCC4=CC(=O)CC[C@]4(C)[C@H]3CC[C@]12C | -0.485 (inactive) and -1.04 (inactive) |
| N=c1ccn2c(n1)O[C@H]1[C@H](O)[C@@H](CO)O[C@H]12 | -1.8 (inactive) |
| O=C(O)c1cc(=O)c2ccccc2[nH]1 | 0.335 (inactive) and 0.005 (inactive) |
| CC(C)C[C@H]1C(=O)N2CCC[C@H]2[C@]2(O)O[C@](NC(=O)[C@@H]3C=C4c5cccc6[nH]c(Br)c(c56)C[C@H]4N(C)C3)(C(C)C)C(=O)N12 | -1.32 (inactive) and -1.22 (inactive) |
